About 83,000 compounds went through this panel and 20% of them were active in at least one assay; those are over-represented in the sample as a whole.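 Single-concentration screen, 48 h exposure, 96-well plates. Endpoint: percent growth. Below 10 = active.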 Unmarked numbers belong to inactive results. Calls of active or inactive are those of the source.

Test in all cases: NCI-60 one-dose screen, 48 h (100 = growth as untreated, 0 = no growth, -100 = all killed)
One assay deals with HCT-15 colon. As to conditions: 10 µM unless noted.
Another assay has as its system HT29 colon. Particulars: 10 µM unless noted.
A further assay deals with SNB-75 CNS. As to conditions: 10 µM unless noted.
The subject of another assay is SNB-19 CNS. As to conditions: 10 µM unless noted.
The next assay deals with U251 CNS. As to conditions: 10 µM unless noted.
The test system of the next assay is PC-3 prostate. As to conditions: 10 µM unless noted.
The next assay concerns SK-MEL-5 melanoma. As to conditions: 10 µM unless noted.
A further assay relates to UACC-62 melanoma. As to conditions: 10 µM unless noted.
The next assay concerns LOX IMVI melanoma. Particulars: 10 µM unless noted.
The next assay has as its system SK-MEL-28 melanoma. As to conditions: 10 µM unless noted.
The subject of another assay is SK-MEL-2 melanoma. As to conditions: 10 µM.
The subject of another assay is EKVX NSCLC. As to conditions: 10 µM unless noted.
For another assay, the system named is SN12C renal. As to conditions: 10 µM unless noted.
For a further assay, the system named is UO-31 renal. As to conditions: 10 µM unless noted.
The next assay concerns TK-10 renal. As to conditions: 10 µM unless noted.
The next assay concerns ACHN renal. As to conditions: 10 µM unless noted.
A further assay relates to CAKI-1 renal. As to conditions: 10 µM unless noted.
A further assay has as its system CCRF-CEM leukemia. Particulars: 10 µM unless noted.
In the next assay the test system is MOLT-4 leukemia. Particulars: 10 µM unless noted.
Another assay concerns A498 renal. Particulars: 10 µM unless noted.

Consider `Cc1ccsc1C(NC(=O)c1ccccc1)c1cc(Cl)c2cccnc2c1O` (stereo unspecified), for which the growth with HCT-15 colon was 13.4%; in the assay with HT29 colon it was 29.2%; in the assay on SNB-75 CNS, 30%; in the assay on SNB-19 CNS, 15.3%; with U251 CNS, 6.52% (active); with PC-3 prostate, 18.3%. Besides, the growth in the assay on SK-MEL-5 melanoma was 4.33% (active); in the assay with UACC-62 melanoma, -22.3% (active); in the assay on LOX IMVI melanoma, 8.58% (active); in the assay with SK-MEL-28 melanoma, 45.4%; with SK-MEL-2 melanoma, 12.6%; in the assay on EKVX NSCLC, 18.2%. Besides, the growth with SN12C renal was 23.2%; in the assay with UO-31 renal it was 2.22% (active); in the assay on TK-10 renal, 27.6%; in the assay on ACHN renal, 10.8%; in the assay on CAKI-1 renal it was 15.7%; in the assay on CCRF-CEM leukemia it was 9.96% (active). In the assay with MOLT-4 leukemia, the growth is 14.6%.

Consider `Cc1nn(-c2nc3ccccc3[nH]2)c2c1C(c1ccc(OCc3ccc(F)cc3)cc1)CC(=O)N2` (stereo unspecified), for which the growth was 41.5% in the assay on HCT-15 colon; 70.1% in the assay on HT29 colon; 48.3% with SNB-75 CNS; 64.9% with SNB-19 CNS; 41.6% in the assay on U251 CNS; 43.8% with PC-3 prostate. Further, the growth with SK-MEL-5 melanoma was 68.3%; in the assay with UACC-62 melanoma, 61.3%; in the assay with LOX IMVI melanoma, 28%; in the assay on SK-MEL-28 melanoma, 63%; with SK-MEL-2 melanoma, 30.7%; with EKVX NSCLC, 81.7%. Besides, the growth in the assay with SN12C renal is 55.4%; in the assay on UO-31 renal, 36.9%; in the assay on TK-10 renal, 56.1%; with ACHN renal it was 48.2%; in the assay on CAKI-1 renal, 66.2%; with CCRF-CEM leukemia, 52.8%. Further, the growth in the assay with MOLT-4 leukemia is 7.48% (active).

Take `COC(=O)[C@]12CC[C@@H](C)[C@H](C)[C@@H]1C1=CC[C@@H]3[C@@]4(C)C(C#N)=CC(C)=C4CC[C@@]3(C)[C@]1(C)CC2`: the growth with HCT-15 colon was 89.5%; with HT29 colon, 73.7%; with SNB-75 CNS, 84.5%; with SNB-19 CNS, 96.3%; in the assay on U251 CNS, 87.2%; with PC-3 prostate it was 68.9%. For the same molecule, the growth with SK-MEL-5 melanoma is 86.3%; with UACC-62 melanoma, 69.3%; in the assay with LOX IMVI melanoma, 92.1%; in the assay on SK-MEL-28 melanoma, 91.4%; in the assay with SK-MEL-2 melanoma, 82.9%; in the assay on EKVX NSCLC, 92.8%. For the same molecule, the growth in the assay with SN12C renal is 93.3%; in the assay on UO-31 renal, 84.8%; in the assay on TK-10 renal it was 99.2%; with ACHN renal, 79%; in the assay with CAKI-1 renal, 76.8%; in the assay on CCRF-CEM leukemia, 16%. Besides, the growth in the assay on MOLT-4 leukemia was 78.8%.

As for `CCN(CC)C(=O)C[N+](C)(C)CCOC(c1ccccc1)c1ccccc1`, the growth is 101% in the assay with HCT-15 colon; 105% in the assay with HT29 colon; 75.4% in the assay on SNB-75 CNS; 106% with SNB-19 CNS; 110% in the assay with U251 CNS; 100% in the assay with PC-3 prostate. Also, the growth with SK-MEL-5 melanoma is 103%; in the assay with UACC-62 melanoma, 106%; in the assay on LOX IMVI melanoma, 97.7%; in the assay on SK-MEL-28 melanoma, 105%; in the assay with SK-MEL-2 melanoma, 103%; in the assay on EKVX NSCLC it was 100%. Further, the growth in the assay on SN12C renal was 106%; with UO-31 renal it was 93.4%; in the assay on TK-10 renal it was 98.2%; in the assay with ACHN renal, 111%; in the assay on A498 renal it was 114%; in the assay with CCRF-CEM leukemia, 112%. In the assay with MOLT-4 leukemia, the growth was 103%.

`Cc1ccccc1Nc1nc2nonc2nc1Nc1cccc(C)c1C`: the growth with HCT-15 colon is 44.8%; in the assay on HT29 colon, 46.9%; in the assay with SNB-75 CNS it was 75.8%; in the assay with SNB-19 CNS, 52.7%; with U251 CNS it was 29.9%; in the assay with PC-3 prostate, 42.2%. For the same molecule, the growth in the assay with SK-MEL-5 melanoma is 5.63% (active); in the assay with UACC-62 melanoma, 22.8%; in the assay on LOX IMVI melanoma, 54%; in the assay with SK-MEL-28 melanoma it was 79.7%; in the assay on SK-MEL-2 melanoma, 24.9%; in the assay with EKVX NSCLC it was 27.2%. For the same molecule, the growth with SN12C renal is 44.3%; in the assay on UO-31 renal it was 51.4%; in the assay on TK-10 renal, 56.4%; with ACHN renal, 52.6%; with CAKI-1 renal, 48.9%; in the assay with CCRF-CEM leukemia it was 50.6%. Besides, the growth in the assay with MOLT-4 leukemia is 53.5%.

Consider `CCN1CCN(c2cc(C)nc(N(CCCNc3ccnc4cc(Cl)ccc34)Cc3cccs3)n2)CC1`, for which the growth was 3.14% (active) with HCT-15 colon; 1.82% (active) in the assay with HT29 colon; -5.92% (active) in the assay on SNB-75 CNS; 12.5% in the assay on SNB-19 CNS; 0.735% (active) in the assay on U251 CNS; 32.8% in the assay with PC-3 prostate. The growth with SK-MEL-5 melanoma was -97.4% (active); with UACC-62 melanoma, -19.8% (active); in the assay with LOX IMVI melanoma, -73.5% (active); in the assay with SK-MEL-28 melanoma it was -65.9% (active); in the assay with SK-MEL-2 melanoma, -37.8% (active); in the assay on EKVX NSCLC it was 42.3%. The growth in the assay on SN12C renal was 39%; in the assay on UO-31 renal it was -76.1% (active); in the assay on TK-10 renal it was -41% (active); in the assay on ACHN renal, 7.79% (active); in the assay on A498 renal, -13.7% (active); in the assay with CCRF-CEM leukemia, 1.95% (active). Also, the growth in the assay with MOLT-4 leukemia is 5.24% (active).

For the molecule `c1ccc2c(c1)CCN(NCCN1CCCC1)C2`, the growth in the assay with HCT-15 colon is 105%; in the assay with HT29 colon it was 101%; with SNB-75 CNS, 70.9%; with SNB-19 CNS, 107%; in the assay on U251 CNS it was 94.3%; in the assay on PC-3 prostate, 64.6%. Further, the growth is 104% with SK-MEL-5 melanoma; 98.6% in the assay on UACC-62 melanoma; 90.1% with LOX IMVI melanoma; 109% with SK-MEL-28 melanoma; 91.5% in the assay with SK-MEL-2 melanoma; 86.4% in the assay with EKVX NSCLC. For the same molecule, the growth is 94.8% in the assay with SN12C renal; 75% with UO-31 renal; 96.6% in the assay with TK-10 renal; 89% with ACHN renal; 87.7% in the assay on A498 renal; 79.3% in the assay on CCRF-CEM leukemia.

For the molecule `Nc1nc(=S)c2ncn(C3OC(COC(=O)c4ccc(Cl)cc4)C(OC(=O)c4ccc(Cl)cc4)C3OC(=O)c3ccc(Cl)cc3)c2[nH]1` (stereo unspecified), the growth was 95.5% in the assay with HCT-15 colon; 87.9% with HT29 colon; 76.7% with SNB-75 CNS; 86.9% with SNB-19 CNS; 38% in the assay with U251 CNS; 84.9% in the assay with PC-3 prostate. The growth is 65.7% with SK-MEL-5 melanoma; 94.1% in the assay on UACC-62 melanoma; 90.5% with LOX IMVI melanoma; 82.4% in the assay on SK-MEL-28 melanoma; 94.5% with SK-MEL-2 melanoma; 71.4% in the assay on EKVX NSCLC. For the same molecule, the growth with SN12C renal was 92.7%; in the assay with UO-31 renal, 79.4%; with TK-10 renal it was 91.3%; with ACHN renal it was 98.2%; in the assay with A498 renal, 75%; with CCRF-CEM leukemia, 12.7%. Further, the growth with MOLT-4 leukemia was 65.1%.

These data come from PubChem BioAssay (NCI).
